SNCA expr inh = SNCA gene expression inhibition; HEK-293 SNCA-luciferase knock-in, luminescence, 24 h; Potency, µM (highest dose often 57.2 µM), for the others: at the top dose activity change, negative = inhibition, hits mostly inhibitors; hit rate 0.17% among 140,000; AID 1671194;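 further: plate controls were DMSO cells for no effect and cell-free wells for full effect; nearly all actives have a fitted effect of over 45% in size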
FLuc inh-1 = inhibitors of firefly (Photinus pyralis) luciferase; hit rate 2.5% among 76,000; purified P. pyralis luciferase, luminescence, biochemical; Potency, µM (doses to about 115 µM), most hits filed as inhibitors; further: on the % scale 0 is the no-effect control and ±100 the full control effect; nearly all actives have a fitted effect of over 65% in size
Target sequence (P08659 whole entry, looked up): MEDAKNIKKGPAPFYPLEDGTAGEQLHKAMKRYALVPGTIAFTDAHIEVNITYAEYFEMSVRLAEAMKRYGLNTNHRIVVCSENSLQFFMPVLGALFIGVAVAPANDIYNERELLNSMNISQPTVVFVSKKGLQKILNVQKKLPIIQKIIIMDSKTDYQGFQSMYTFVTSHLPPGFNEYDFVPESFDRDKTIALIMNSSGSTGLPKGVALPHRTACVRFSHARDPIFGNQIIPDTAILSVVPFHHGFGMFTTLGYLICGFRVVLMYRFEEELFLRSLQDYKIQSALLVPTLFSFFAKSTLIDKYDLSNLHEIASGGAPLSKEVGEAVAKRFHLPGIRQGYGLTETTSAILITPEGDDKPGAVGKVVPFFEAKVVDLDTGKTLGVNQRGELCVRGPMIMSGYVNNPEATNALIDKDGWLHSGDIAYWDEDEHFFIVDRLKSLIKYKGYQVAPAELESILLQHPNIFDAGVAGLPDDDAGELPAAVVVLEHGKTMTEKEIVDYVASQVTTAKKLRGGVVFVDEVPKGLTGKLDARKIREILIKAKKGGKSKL
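FLuc 10nM, D-luciferin 10uM, ATP 10uM, Mg acetate 10mM, Tris acetate pH 7.5, Tween/BSA; cpd qHTS; enzyme added last; CCD luminescence.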
NPR1 antag = blocks ANP-stimulated signaling of human Npr1 receptor; P16066; HEK293 hNpr1 GloSensor cGMP, ANP-stimulated luminescence; Potency, µM (highest dose often 46.3 µM), for the others: top-dose activity change, negative = inhibition, usual class: inhibitors; hit rate 1.6% among 76,000; calls by dose curve; further: on the % scale 0 is the no-effect control and ±100 the full control effect; nearly all actives have a fitted effect of over 60% in size
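Compound pre-incubated 30 min at room temperature on GloSensor-loaded HEK293 cells stably carrying hNpr1 and the pGS-40F cGMP biosensor. Stimulation uses hNppA at 0.1 nM final; luminescence is taken at baseline and 20 min post-agonist.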
SNCA viab count = cell viability loss counter-screen. Potency, µM (titrated, usually from 57.1 µM), for the others: at the highest dose activity change, negative = cytotoxicity, hits mostly cytotoxic. HEK-293-SNCA-luc viability, GF-AFC fluorescence, 24 h. hit rate 0.12% among 150,000;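 further: 0% = DMSO-treated cells and -100% = medium-only wells without cells; nearly all actives have a fitted effect of over 30% in size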
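HEK-293-SNCA-luc cells (1500/well) plated 24 h, then exposed 24 h to a dilution series; GF-AFC added 30 min at 37C, fluorescence 405/540 nm; normalised to medium-only and DMSO wells, Hill fit.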
3T3 cytotox = kills NIH 3T3 cells | NIH 3T3 viability, CellTiter-Glo ATP luminescence, 48-72 h | Potency, µM (doses to about 96.7 µM), for inactives: at the highest dose activity change, negative = cytotoxicity, hits mostly inhibitors | hit rate 4.3% among 94,000; further: on the % scale 0 is the no-effect control and ±100 the full control effect; nearly all actives have a fitted effect of over 55% in size
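NIH 3T3 cells at 400 cells/well received 23 nL of compound by pintool and were incubated 48 or 72 h at 37 °C. Viability was read as ATP-coupled CellTiter-Glo luminescence.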
HEK cytotox = cytotoxic compounds in HEK 293 cells; AID 1345083; hit rate 6.6% among 94,000; HEK 293 viability, ATP luminescence (CellTiter-Glo), 48-72 h; Potency, µM (series often up to 115 µM), without a hit: at the top dose activity change, negative = cytotoxicity, usual class: inhibitors; further: on the % scale 0 is the no-effect control and ±100 the full control effect; nearly all actives have a fitted effect of over 60% in size
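qHTS cytotoxicity; HEK 293, 250 cells/well; compound pinned; 48 or 72 hr, 37 degree Celsius, 5% CO2, 95% humidity; CellTiter-Glo, 10 min RT; luminescence (ATP).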
FLuc SDR no ATP = stabilizes firefly luciferase without ATP; Purified FLuc-C-HiBiT, Nano-Glo HiBiT luminescence, no ATP; AID 1963318; shares compounds with FLuc inh-1; hit rate 7.8% among 1,300; Potency, µM (top dose mostly 32.7 µM), for the others: at the top dose activation (signal gain), hits mostly activators; further: nearly all actives have a fitted effect of over 55% in size
FLuc SDR ATP = binders stabilizing firefly luciferase, plus ATP | shares compounds with FLuc inh-1 | purified FLuc-C-HiBiT + ATP, HiBiT complementation luminescence | Potency, µM (doses to about 32.7 µM), without a hit: at the highest dose activation (gain of signal), most hits filed as activators | hit rate 8.7% among 1,300 | AID 1963319;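 further: signal reports ligand binding via conformational change of the enzyme rather than luciferase catalysis; % of control where 0% means no effect; nearly all actives have a fitted effect of over 55% in size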
FLuc inh-2 = firefly luciferase enzyme inhibition; hit rate 42% among 1,300; purified FLuc-C-HiBiT enzyme, luciferin luminescence; Potency, µM (series often up to 32.7 µM), for inactives: at the highest dose activity change, negative = inhibition, usual class: inhibitors; shares compounds with FLuc inh-1; AID 1963320; further: on the % scale 0 is the no-effect control and ±100 the full control effect; nearly all actives have a fitted effect of over 70% in size
The depositor's hits bear a star; i = inactive; ? = inconclusive; . = no result shown; [ ] = dose if it differs, or a comment. Rows were chosen to be rich in hits. Some 7.4% of all compounds tested hit in one or more screens of this group. Unless noted, the call rests on the fitted dose curve; in most records, active means well fitted curve in the direction sought with a large enough effect; inconclusive means small, poorly fitted or top-dose-only effect, or another doubt; inactive means no such curve, though single readings can be large; an effect the other way counts as inactive or inconclusive. Potency means the concentration at half of the fitted maximal effect.

SMILES	SNCA expr inh	FLuc inh-1	NPR1 antag	SNCA viab count	3T3 cytotox	HEK cytotox	FLuc SDR no ATP	FLuc SDR ATP	FLuc inh-2
Cc1nc(C)c(C(=O)N2CCCCCNC(=O)[C@@H]3CCC[C@@H]32)s1	14%	i	0%	?	-25%	-15%	.	.	.
CCNC(=O)N1CC[C@@H](CC(=O)O)[C@@H](CC2=NCCc3ccc(C(C)(C)C)cc32)C1	-15%[87.6 µM]	i	1%[70.6 µM]	7%[87.6 µM]	-3%[174 µM]	-13%[172 µM]	.	.	.
CCN1CCN(C(=O)Cn2c(C)ccc(NC(=O)Nc3ccc(C)cc3)c2=O)CC1	14%	4.5µM*	-7%	1%	-2%	-14%	?	?	5µM*
Cc1ccc(-c2cc3c(=O)n(CCNC(=O)c4nn(C)c5ccccc45)ccn3n2)c(C)c1	8%	1.4µM*	-24%	-14%	?	?	?	?	1.6µM*
O=C(c1cc(-c2ccccc2O)on1)N1CCCCC1	91%	.	.	3%	.	.	24%	16%	?
O=C(NCCc1ccccc1)c1ccc2c(c1)nc1n2CCOC1	?	.	.	0%	.	.	?	?	8.8µM*
COc1ccc(NC(=O)c2cc3c(=O)[nH]c(C)cn3n2)cc1OC	66%	7.1µM*	0%	4%	-19%	?	?	?	9.9µM*
CC1=NS(=O)(=O)N(Cc2ccccc2)C=C1C(=O)OCc1nc(-c2ccc(C)cc2)no1	?	i	?	4%	?	?	.	.	.
CCOc1nccn2c(-c3ccc(CN4CCN(C(C)=O)CC4)cc3)cnc12	-11%[87.6 µM]	?	0%[70.6 µM]	-2%[87.6 µM]	?	-25%[172 µM]	.	.	.
CC(=O)NC1(C)CCN(Cc2cccc(-c3ccc4c(ccn4C)c3)c2)C1 (stereo not given)	64%[87.6 µM]	14µM*	?	-27%[87.6 µM]	79µM*	89µM*	15%[49.3 µM]	?	10µM*
O=C(NC1CCCCCC1)C1CCN(C(=O)c2ncn3c2COC(c2ccccc2)C3)CC1 (stereo not given)	4%	13µM*	-2%	-6%	i	11%	13%	?	7.9µM*
O=C(c1ccccc1Br)N1CC(n2cc(COc3ccc(F)cc3)nn2)C1	-10%	i	-5%	4%	?	-34%	.	.	.
O=C(c1cc(F)ccc1F)N1CCC(Oc2cccnc2)C1 (stereo not given)	-2%	.	.	10%	-22%	-9%	.	.	.
OCc1cn(CC2CCN(c3ncnc4nc[nH]c34)CC2)nn1	-13%	i	3%	1%	i	-4%	9%	8%	-2%
O=C(Nc1ccc(F)cc1)c1ccc2nnc(-c3ccc(Cl)cc3)n2c1	11%	.	.	2%	?	?	.	.	.
O=C(NCCc1ccccc1)C1CCN(C(=O)c2ncn3c2COC(c2ccccc2)C3)CC1 (stereo not given)	81%	3.2µM*	0%	11%	i	0%	11%	?	2.5µM*
COc1ccc([C@H]2C[C@@H](O)[C@@H](O)[C@@H]2NCc2cnn(C)c2)cc1	14%[87.6 µM]	i	-3%[70.6 µM]	?	-7%[138 µM]	-12%[172 µM]	.	.	.
O=C(O)CNC(=O)CNC(=O)Cn1nc2c(cc1=O)CCCC2	-9%	i	-5%	5%	i	-2%	.	.	.
COc1ccc(C(=O)NCCn2ccn3nc(-c4ccc(C)cc4C)cc3c2=O)cc1F	15%	1.3µM*	?	-18%	?	?	32%	?	3.5µM*
COc1ccc(N2C(=O)C3(CCCCC3)C2C(=O)N(C)C)cc1 (stereo not given)	13%	i	1%	-28%	-5%	-26%	.	.	.
O=C(NCCc1cnc[nH]1)c1ccc2nc(-c3ccc(F)cc3)cn2c1	47%	10µM*	-8%	-12%	?	?	17%	15%	?
CCC(=O)N1CCc2ccc(C(=O)NC3CCCCC3)cc21	?	2.2µM*	?	1%	-15%	-20%	?	?	?
CCOc1ccc(-c2cc3c(=O)n(CCNC(=O)c4cccc5[nH]ccc45)ccn3n2)cc1	88%	7.9µM*	-27%	-15%	28µM*	22µM*	?	?	5.6µM*
COc1ccc(N2CC(c3noc(-c4cccc(F)c4)n3)CC2=O)cc1OC (stereo not given)	-14%	i	3%	-7%	i	-7%	.	.	.
C[C@@H](NC(=O)C1CCCCC1)c1onc(-c2ccc(F)cc2)c1C(=O)O	18%[87.6 µM]	i	1%[70.6 µM]	3%[87.6 µM]	-8%[138 µM]	i	.	.	.
SMILES	SNCA expr inh	FLuc inh-1	NPR1 antag	SNCA viab count	3T3 cytotox	HEK cytotox	FLuc SDR no ATP	FLuc SDR ATP	FLuc inh-2
Cc1cccc(N2CCN(C(=O)CSCc3ccc(F)cc3)CC2)c1C	116%	.	.	-7%	.	.	12%	9%	-8%
CC(=O)Nc1ccc(CN2CCC3(CC2)CC(=O)c2ccccc2O3)cc1	40%	i	0%	-4%	?	-15%	.	.	.
COc1cc(CNC(=O)[C@H]2CCC[C@H]2NC(=O)c2ccncc2)cc(OC)c1	-27%	i	0%	6%	-16%	-2%	.	.	.
COc1ccccc1Nc1ccnc(N2CCN(C(=O)Nc3ccccc3)CC2)n1	-11%	.	.	-5%	?	?	.	.	.
Cc1ccc(C2=CC(c3ccccc3C)n3c(nc4ccccc43)N2)cc1 (stereo not given)	?	.	.	45%	.	.	?	?	4.4µM*
Cc1nccn1CCN(C)c1ccc(-c2nc(COc3ccccc3)no2)cn1	-30%	13µM*	?	5%	?	?	20%	18%	9.9µM*
COc1ccc(NC(=O)Nc2ccc(C)n(CC(=O)NCC(C)C)c2=O)cc1	12%	1.6µM*	-15%	2%	-17%	-29%	7.9µM*	?	3.5µM*
O=C(O)COc1ccc(-c2nccc3c2C(=O)N(Cc2c[nH]c4ccccc24)CC(COc2ccccc2F)O3)cc1 (stereo not given)	22%	?	1%	-2%	?	i	.	.	.
CN1CC(=O)N(c2ccccc2F)Cc2c(NCCCc3ccccc3)ncnc21	3%	i	4%	-13%	?	?	.	.	.
Cc1cnc(CN2CC3(CCC2=O)CCN(C(=O)[C@H]2C[C@@H]4C=C[C@H]2C4)CC3)cn1	14%	i	3%	-14%	3%	3%	.	.	.
Cc1ccc2ncccc2c1Cn1ccnc1-c1cc2n(n1)CCCNC2	-15%	i	4%	-26%	-17%	2%	.	.	.
